Most compounds without a hit are left out; they make up all but 1.7% or so of the library.
GLP1R cytotox = cytotoxic in the GLP-1 receptor inverse agonist counter-screen; Potency, µM (top dose mostly 38.3 µM), hits mostly inhibitors; 0.13% of 410,000 active; HEK293 cAMP-luciferase reporter cells, luminescence, 24 h;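 further: loss of luciferase light is scored as toxicity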
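Compound-treated cells are incubated 24 hr at 37 deg C under 5% CO2 after a 12 hour attachment period, then luciferase detection reagent is added and luminescence is measured following 12 min at room temperature; lowered signal indicates toxicity.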
GLP-1R inv ag = acts as inverse agonist at human GLP-1 receptor | Potency, µM (titrated, usually from 38.3 µM), hits mostly inhibitors | AID 624417 | HEK293 GLP-1R CRE-luciferase, luminescence, 24 h; GLP-1R form is constitutively active | P43220 | 1.6% of 410,000 active; further: nearly all actives have a fitted effect of over 55% in size
Target sequence (P43220 whole entry, looked up): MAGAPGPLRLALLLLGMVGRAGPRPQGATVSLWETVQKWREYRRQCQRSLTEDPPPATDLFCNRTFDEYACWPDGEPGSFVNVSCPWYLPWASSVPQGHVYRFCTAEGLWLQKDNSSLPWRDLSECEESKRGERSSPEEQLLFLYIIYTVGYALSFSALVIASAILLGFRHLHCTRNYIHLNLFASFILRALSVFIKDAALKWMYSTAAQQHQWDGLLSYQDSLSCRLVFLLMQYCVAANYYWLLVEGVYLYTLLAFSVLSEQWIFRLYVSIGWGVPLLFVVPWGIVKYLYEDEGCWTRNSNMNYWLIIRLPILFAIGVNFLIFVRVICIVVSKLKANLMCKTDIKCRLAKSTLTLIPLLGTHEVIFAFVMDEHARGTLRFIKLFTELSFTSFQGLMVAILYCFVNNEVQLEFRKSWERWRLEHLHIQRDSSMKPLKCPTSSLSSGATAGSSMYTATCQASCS
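Using stably transfected HEK293 (constitutively active GLP-1R, cAMP-luciferase reporter), compounds were incubated 24 hr and luciferase measured by luminescence.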
PTHR1 ag = activates the human parathyroid hormone receptor PTHR1; HEK293 GP2 PTHR1 cells, GloSensor cAMP luminescence, 1 h; 0.075% of 410,000 active; Q03431; Potency, µM (top dose mostly 115 µM), most hits filed as activators; further: nearly all actives have a fitted effect of over 55% in size
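HEK-293-derived GP2 cells expressing PTHR1 and a GloSensor cAMP reporter, 3,000/well, plated overnight, given luciferin plus IBMX (each 0.5 mM as added) for 1 h at 37 °C, then compound for 1 h at 37 °C. Luminescence was read after 15 min at room temperature.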
GLP1R ag = activates the human GLP-1 receptor. P43220. HEK293 GLP-1R CRE-luciferase, luminescence, 4-6 h; cells express a hypersensitive GLP-1R form. Potency, µM (top dose mostly 45.6 µM), hits mostly activators. 0.007% of 380,000 active. AID 624172
Large screens that a line does not name were inactive. The call rests on the fitted dose curve; in most records, active means well fitted curve in the direction sought with a large enough effect; inconclusive means small, poorly fitted or top-dose-only effect, or another doubt; inactive means no such curve, though single readings can be large; an effect the other way counts as inactive or inconclusive.

O=C(Nc1ccc2nc3n(c(=O)c2c1)CCCCC3)c1cccc(C(F)(F)F)c1	none (no result: GLP1R ag)
CCOC(=O)c1ccc(NC(=O)Nc2cc3c(cc2N2CCCCC2)n(CC)c(=O)n3CC)cc1	GLP-1R inv ag 10µM
COc1ccc(CN(CCc2c[nH]c3ccccc23)Cc2ccc(OC)cc2)cc1	GLP1R cytotox inconclusive, GLP-1R inv ag 10µM
O=C(CCl)Nc1cc(S(=O)(=O)N2CCCCCC2)ccc1Cl	GLP1R cytotox 11.2µM, GLP-1R inv ag inconclusive
Cc1ccc(NC(=O)CNC(=O)c2cccc(C)c2)nc1	GLP1R cytotox inconclusive, GLP-1R inv ag inconclusive
C=CCC1(O)CCC2C3CCC4=CC(=O)CCC4=C3C=CC21C (stereo not given)	none (no result: GLP1R cytotox, GLP-1R inv ag, PTHR1 ag)
CCOc1ccc(NC(=O)CN(c2ccc([N+](=O)[O-])cc2)S(=O)(=O)c2ccccc2)cc1	GLP1R cytotox inconclusive, GLP-1R inv ag 3.98µM, GLP1R ag inconclusive
COc1cccc(C(=O)C2CCCN(Cc3cccc(C)n3)C2)c1 (stereo not given)	GLP1R cytotox inconclusive, GLP-1R inv ag inconclusive
O=C1c2ccccc2C(=O)c2ccccc21	none (no result: GLP1R cytotox, GLP-1R inv ag, PTHR1 ag)
COc1ccc(S(=O)(=O)N2CCN(C(=O)c3ccc(COc4ccccc4)o3)CC2)cc1	GLP-1R inv ag inconclusive
Cc1ccc(S(=O)(=O)NCCC(=O)Nc2ccc(Cl)cc2C(=O)c2ccccc2)cc1	GLP-1R inv ag 11µM
CCCCc1ccc2[nH]cc(CCN)c2c1	GLP1R cytotox inconclusive, GLP-1R inv ag 10µM
COc1cc(C2NCc3ccccc3-n3cccc32)ccc1O (stereo not given)	GLP-1R inv ag 10µM
CC12CCC3c4ccc(OC(=O)N(CCCl)CCCl)cc4CCC3C1CCC2O (stereo not given)	GLP1R cytotox inconclusive, GLP-1R inv ag 10µM
CCn1ccnc1CN1CCCC(C(=O)c2ccc(SC)cc2)C1 (stereo not given)	GLP1R cytotox 12.6µM, GLP-1R inv ag inconclusive
CC(C)(C)OC(=O)NCCCCCNC(=O)c1nc[nH]c1C(=O)NCc1ccc(CNC(=O)OC(C)(C)C)cc1	GLP1R cytotox inconclusive, GLP-1R inv ag 10µM
Cc1cc(OC(F)F)ccc1NC(=O)Nc1ccc([N+](=O)[O-])cc1	GLP1R cytotox inconclusive, GLP-1R inv ag inconclusive
Cn1nc(-c2ccc(C(=O)Nc3ccc(OC(F)(F)F)cc3)cc2)c2ccccc2c1=O	none (no result: GLP1R ag)
O=[N+]([O-])c1cccnc1N1CCC(c2cc(-c3cccc(C(F)(F)F)c3)n[nH]2)CC1	GLP1R cytotox inconclusive, GLP-1R inv ag 8.9µM
O=C1CC(=O)N(c2cccc(C(F)(F)F)c2)C(=O)N1	none
CC1(O)CCC2C3CCC4=CC(=O)CCC4(C)C3(F)C(O)CC21C (stereo not given)	none (no result: GLP1R cytotox, GLP-1R inv ag, PTHR1 ag)
COc1ccc(-c2nc(CN3C(=O)CN=C(c4ccccc4)c4ccccc43)c(C)o2)cc1OC	none (no result: GLP1R ag)
Cc1ccc(N2C(=O)NC(=O)/C(=C\c3cc(C)n(-c4sc5c(c4C#N)CCCC5)c3C)C2=O)cc1	GLP-1R inv ag 3.55µM
CC/C(=C(\c1ccc(O)cc1)c1ccc(OCCN(C)C)cc1)c1ccccc1	GLP-1R inv ag inconclusive
C[C@@H]1C[C@@H]([C@H](O)CC2CC(=O)NC(=O)C2)C(=O)[C@@H](C)C1	GLP-1R inv ag 0.79µM
Cc1ccc(Cl)cc1N1CCN(C(=O)C2CCCN(S(=O)(=O)c3ccc(Br)s3)C2)CC1 (stereo not given)	GLP-1R inv ag inconclusive (no result: GLP1R ag)
COC(=O)C1=C(c2cccc(OCc3ccccc3)c2)C[C@@H]2CC[C@H]1N2C(=O)NCc1cccc(OC)c1	GLP-1R inv ag inconclusive
C[N+]1(CCF)[C@@H]2CC[C@@H]1CC(OC(=O)C(O)(c1ccccc1)c1ccccc1)C2 (stereo not given in full)	none (no result: GLP1R cytotox, GLP-1R inv ag, PTHR1 ag)
CCOC(=O)c1c(C)n(-c2ccc(C)cc2)c2c(C(C(C)=O)C(=O)O)c(Br)c(O)c(O)c12 (stereo not given)	GLP1R cytotox inconclusive
CCCC(C)(COC(N)=O)COC(=O)NC1CC1 (stereo not given)	none (no result: GLP1R cytotox, GLP-1R inv ag, PTHR1 ag)
Cc1nc2ccc(NC(=O)c3cccc(S(=O)(=O)N(C)c4ccccc4)c3)cc2s1	GLP1R cytotox inconclusive, GLP-1R inv ag 5.6µM
C[C@H](N)C(=O)c1ccccc1	none (no result: GLP1R cytotox, GLP-1R inv ag, PTHR1 ag)
CCOC(=O)c1ccc(NC(=O)CSc2cc(=O)n(CC)c3ccccc23)cc1	none (no result: GLP1R ag)
CCc1ccc(NC(=O)c2ccc(F)c(S(=O)(=O)N3CCc4ccccc4C3)c2)cc1	GLP-1R inv ag 8.9µM (no result: GLP1R ag)
Nc1cc(Cl)c2nonc2c1[N+](=O)[O-]	GLP1R cytotox 8.9µM, GLP-1R inv ag inconclusive
O=c1nc(/C=C/c2ccc(Cl)cc2Cl)cc(C(F)(F)F)[nH]1	GLP-1R inv ag 3.98µM
O=C(c1cc(F)ccc1F)C1CCCN(CCCc2ccccc2)C1 (stereo not given)	GLP-1R inv ag inconclusive
O=C1C2C3CCC(C3)C2C(=O)N1c1ccc(OS(=O)(=O)c2ccccc2)cc1 (stereo not given)	GLP-1R inv ag 3.2µM
CCn1nc(-c2cccs2)nc2c(=O)n(C)c(=O)nc1-2	GLP1R cytotox inconclusive, GLP-1R inv ag 2.8µM
COc1ccccc1CNCC(=O)Nc1cc(S(=O)(=O)N2CCCCC2)ccc1C	GLP-1R inv ag inconclusive
COc1ccc2[nH]c(C)c(CCNCc3cccnc3)c2c1	none
COc1cc(C=C2C(=O)NC(=O)NC2=O)ccc1OCc1ccc([N+](=O)[O-])cc1	none
COc1cc(/C=C(/C)[N+](=O)[O-])ccc1OCc1ccccc1Cl	GLP1R cytotox inconclusive, GLP-1R inv ag 7.08µM
O=P(Nc1cccc(F)c1)(Oc1ccccc1F)Oc1ccccc1F	GLP-1R inv ag 11µM
CNC(=O)OCC[N+](C)(C)C	none (no result: GLP1R cytotox, GLP-1R inv ag, PTHR1 ag)
CCOC(=O)[C@]12Cc3cc(C)ccc3[C@H]1N(Cc1ccccc1)C(=O)c1cc(F)c(F)cc12	GLP-1R inv ag 11.2µM
ClC(Cl)(Cl)c1nc2ccccc2n2nncc12	GLP1R cytotox inconclusive, GLP-1R inv ag inconclusive
COc1ccc(C2NCc3ccccc3-n3cccc32)cc1 (stereo not given)	GLP-1R inv ag inconclusive
CC(C)(C)c1csc(NC(=O)Nc2ccccc2)n1	GLP-1R inv ag 10µM
O=C(c1cc(F)ccc1F)C1CCCN(Cc2cccc(Cl)c2)C1 (stereo not given)	GLP-1R inv ag 10µM
Cc1ccc(NC(=O)C(CC(C)C)NS(=O)(=O)c2ccc3c(c2)oc(=O)n3C)c(C)c1 (stereo not given)	GLP1R cytotox inconclusive
COc1cc(NC(=O)c2cccc3c(-c4cccnc4)coc23)cc(OC)c1OC	GLP1R cytotox inconclusive, GLP-1R inv ag inconclusive
COc1ccc(-c2coc3c(C(=O)Nc4cc(OC)c(OC)c(OC)c4)cccc23)c(C)c1	GLP-1R inv ag 4.5µM
COc1cccc(Nc2nc(C(N)Cc3ccc(Cl)cc3)cs2)n1 (stereo not given)	GLP1R cytotox inconclusive, GLP-1R inv ag inconclusive
COc1ccc(CCNCc2ccc(SC)cc2)cc1	none

Screens (PubChem)
